Data as given in PubChem BioAssay (EPA / NIEHS).
Inconclusive results are not listed. Activity calls are given as the source filed them. Rule for the calls: active = hit-call score of the fitted dose curve at least 0.9, where 1 is the maximum; inconclusive = response in the unintended direction; inactive = score below 0.9.

Experiment: Tanguay_ZF_120hpf_CIRC_legacy: (Legacy) Oregon State University Tanguay Lab 120 Hour Post-fertilization zebrafish Assay for Circulatory Malformation (AID 2283651)
Description: Tanguay_ZF_120hpf_legacy is a whole embryo, multiplexed endpoint assay using zebrafish larvae exposed for 120 hours post fertilization on a 96-well plate.Tanguay_ZF_120hpf_CIRC_legacy is one of one assay component(s) measured or calculated from the Tanguay_ZF_120hpf_legacy assay. It is designed to make measurements of zebrafish development as detected with brightfield microscopy of developing zebrafish embryos.Data from the assay component Tanguay_ZF_120hpf_CIRC_legacy was analyzed into 1 assay endpoints. This assay endpoint, Tanguay_ZF_120hpf_CIRC_legacy, was analyzed in the positive analysis fitting direction relative to DMSO as the negative control and baseline of activity. Using a type of morphology reporter, gain-of-signal activity can be used to understand changes in developmentals as they relate to the whole embryo. To generalize the intended target to other relatable targets, this assay endpoint is annotated to the zebrafish development intended target family, where the subfamily is angiogenesis.
Zebrafish husbandry: Tropical 5D wild-type adult zebrafish were housed in at an approximate density of 1000 per 100 gallon tank at the Sinnhuber Aquatic Research Laboratory, Oregon State University, Corvallis, OR. Each tank was kept at standard laboratory conditions of 28C on a 14-h light/10-h dark photoperiod in fish water consisting of reverse osmosis water supplemented with a commercially available salt (Instant Ocean). Spawning funnels were placed into the tanks the night prior, and embryos were collected and staged. To increase bioavailability, the chorion was enzymatically removed using pronase (63.6mg/ml, >/= 3.5U/mg, Sigma-Aldrich: P5147) at 4 hours post fertilization (hpf) using a custom automated dechorionator.Chemical exposures: Six hpf dechorionated embryos were placed 1 embryo per well in a 96-well plate prefilled with 90 ul of EM using automated embryo placement systems (AEPS). Ten microliters of each row of dilution plate 2 was added to 2 exposure plates. The final DMSO concentration used was 0.64% (vol/vol). Thirty-two embryos were also exposed to 5uM trimethyltin chloride (positive control). Plates were sealed to prevent evaporation and foil covered to reduce light exposure and kept in a 28C incubator. Embryos were statically exposed until 120 hpf. At 24 hpf, embryos were assessed for photomotor response using a custom photomotor response analysis tool (PRAT) and for developmental toxicity endpoints (MO24: mortality at 24 hpf, DP: developmental progression, SM: spontaneous movement, and NC: notochord distortion). At 120 hpf, locomotor activity was measured using Viewpoint Zebralab and assessed for 18 endpoints. Zebrafish acquisition and analysis program (ZAAP), a custom program designed to inventory, acquire, and manage zebrafish data, was used to collect developmental endpoints as either present or absent (i.e., binary responses were recorded). If mortality occurred for an embryo (at either 24 or 120 hpf), the non-mortality endpoints were not measured.

Row | Structure (SMILES) | outcome
1 | N#Cc1cc(Br)c(O)c(Br)c1 | inactive
2 | CC(C)Oc1cc(-n2nc(C(C)(C)C)oc2=O)c(Cl)cc1Cl | inactive
3 | CCOC(=O)C(Cl)Cc1cc(-n2nc(C)n(C(F)F)c2=O)c(F)cc1Cl (stereo not given) | inactive
4 | C#CCOS(=O)OC1CCCCC1Oc1ccc(C(C)(C)C)cc1 (stereo not given) | inactive
5 | Fc1ccc(Oc2ccnc3cc(Cl)cc(Cl)c23)cc1 | inactive
6 | C=CCC1=C(C)C(OC(=O)C2C(C=C(C)C)C2(C)C)CC1=O (stereo not given) | inactive
7 | CO/C=C(/C(=O)OC)c1ccccc1Oc1cc(Oc2ccccc2C#N)ncn1 | inactive
8 | COP(N)(=O)SC (stereo not given) | inactive
9 | Cc1ccc(-c2c(Cl)nc(C#N)n2S(=O)(=O)N(C)C)cc1 | inactive
10 | CC(C)C1(C)N=C(c2nc3ccccc3cc2C(=O)O)NC1=O (stereo not given) | inactive
11 | CCCCOC(=O)c1ccccc1C(=O)OCCCC | inactive
12 | CCCN(CCC)c1c([N+](=O)[O-])cc(S(N)(=O)=O)cc1[N+](=O)[O-] | inactive
13 | CC(Oc1ccc(Cl)cc1Cl)C(=O)O (stereo not given) | inactive
14 | COc1nc(NC(C)C)nc(NC(C)C)n1 | inactive
15 | COC(=O)N(OC)c1ccccc1COc1ccn(-c2ccc(Cl)cc2)n1 | inactive
16 | O=C(O)c1nc(Cl)ccc1Cl | inactive
17 | CC1COC(Cn2cncn2)(c2ccc(Oc3ccc(Cl)cc3)cc2Cl)O1 (stereo not given) | inactive
18 | CCCCC(CC)COC(=O)c1ccccc1C(=O)OCC(CC)CCCC (stereo not given) | inactive
19 | CCOC(=O)CC(SP(=S)(OC)OC)C(=O)OCC (stereo not given) | inactive
20 | N#Cc1nn(-c2c(Cl)cc(C(F)(F)F)cc2Cl)c(N)c1S(=O)C(F)(F)F (stereo not given) | inactive

Row | Structure (SMILES) | outcome
21 | CN(C)C(=S)SSC(=S)N(C)C | inactive
22 | COc1ccc(C(c2ccc(OC)cc2)C(Cl)(Cl)Cl)cc1 | inactive
23 | CNC(=O)ON=CC(C)(C)SC | inactive
24 | CCNc1nc(Cl)nc(NC(C)C)n1 | inactive
25 | O=C(O)COc1nc(Cl)c(Cl)cc1Cl | inactive
26 | CCCCNC(=O)OCC#CI | inactive
27 | CCc1nn(C)c(C(=O)NCc2ccc(C(C)(C)C)cc2)c1Cl | inactive
28 | C=CCC1=C(C)[C@@H](OC(=O)[C@@H]2[C@@H](C=C(C)C)C2(C)C)CC1=O | inactive
29 | CC1=C(C(=O)Nc2ccccc2)SCCO1 | inactive
30 | CCNc1nc(Cl)nc(NCC)n1 | inactive
31 | N#CC(CCc1ccc(Cl)cc1)(Cn1cncn1)c1ccccc1 (stereo not given) | inactive
32 | COP(=S)(OC)Oc1nc(Cl)c(Cl)cc1Cl | inactive
33 | COc1cnc(OC)n2nc(NS(=O)(=O)c3c(OCC(F)F)cccc3C(F)(F)F)nc12 | inactive
34 | CCOP(=S)(OCC)SCn1c(=O)oc2cc(Cl)ccc21 | inactive
35 | C=CC1(C)OC(=O)N(c2cc(Cl)cc(Cl)c2)C1=O (stereo not given) | inactive
36 | O=C(Nc1ccccc1)Nc1ccnc(Cl)c1 | inactive
37 | Cc1c(F)c(F)c(COC(=O)C2C(/C=C(\Cl)C(F)(F)F)C2(C)C)c(F)c1F (stereo not given) | inactive
38 | COC(=O)c1ccccc1C(=O)OC | inactive
39 | CCCCNC(=O)n1c(NC(=O)OC)nc2ccccc21 | inactive
40 | CCCC1COC(Cn2cncn2)(c2ccc(Cl)cc2Cl)O1 (stereo not given) | inactive
